ALOX12 inh – Primary qHTS assay for inhibitors of human arachidonate 12S-lipoxygenase (ALOX12): Round 2. Polyunsaturated fatty acid lipoxygenase ALOX12 (Homo sapiens), P18054. purified 12hLO, xylenol orange hydroperoxide absorbance. Potency, µM (series often up to 108 µM), for inactives: top-dose activity change, negative = inhibition, hits mostly inhibitors. 580,000 tested, 1.1% active; also: potency is read from the fitted curve at half-maximal effect; % is scaled to controls: 0 for no effect and ±100 for the full control effect
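Hydroperoxide product was detected by ferrous iron/xylenol orange as the 573 to 405 nm absorbance ratio. Arachidonic acid at 40 uM (final) was turned over for 30 min at room temperature by 150 nM human 12hLO, pH 7.0 Hepes buffer, after 15 min compound preincubation.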
LDHA inh – qHTS assay for inhibitors of human lactate dehydrogenase; AID 1347041, 2019; purified LDHA, NADH/diaphorase-resazurin fluorescence; stronger effect = lower value; L-lactate dehydrogenase A chain (Homo sapiens), P00338; activity change, % (values are at about 110 or 230 µM); 480,000 tested, 0.15% active; in the data active = activity change below about -30%; inconclusive = mostly about -25% to -30%;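 also: plate controls were DMSO wells for no effect and wells without enzyme for full effect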
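Remaining NADH was detected by diaphorase (0.133 mg/mL) converting 37 µM resazurin to fluorescent resorufin, read at 0 and 20 minutes. The preceding 5-minute room-temperature reaction used 2 nM LDHA, 0.2 mM sodium pyruvate and 0.06 mM NADH at pH 7.4.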
Nrf2 ARE act – qHTS of Nrf2 Activators. Potency, µM (top dose mostly 46.1 µM), for the others: at the top dose activation, most hits filed as activators. 410,000 tested, 0.31% active. AREc32 ARE-luciferase reporter (MCF7-derived line), luminescence, 24 h. AID 624171, 2012; also: potency is read from the fitted curve at half-maximal effect; % of control where 0% means no effect; nearly all actives have a fitted effect of over 65% in size
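Luciferase luminescence (Steady-Glo, 30 min at room temperature) served as the read-out of ARE activation in AREc32 cells treated with compounds for 24 hr at 37 deg C.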
ERG Ets-DNA blk – qHTS for Small Molecule Inhibitors of the ERG Ets/DNA interaction | Transcriptional regulator ERG (Homo sapiens), P11308 | fluorescence polarization, His-ERG Ets domain / labelled DNA | Potency, µM (titrated, usually from 76.9 µM), inactives show at the highest dose FP activity, negative = inhibition, most hits filed as inhibitors | 370,000 tested, 0.028% active | AID 624246, 2012; active = well fitted inhibition curve with a large enough effect in the polarisation, with a control signal flat; inconclusive = small, poorly fitted or top-dose-only effect, or effect the other way, or a change in a side signal; inactive = no such curve, though single readings can be large or run the other way; the % refers to the polarisation;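 also: polarization taken with two DNA probes labelled with fluorescein and Texas red; potency is read from the fitted curve at half-maximal effect; % of control where 0% means no effect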
Target sequence (P11308 whole entry, looked up, the tested form may be a part): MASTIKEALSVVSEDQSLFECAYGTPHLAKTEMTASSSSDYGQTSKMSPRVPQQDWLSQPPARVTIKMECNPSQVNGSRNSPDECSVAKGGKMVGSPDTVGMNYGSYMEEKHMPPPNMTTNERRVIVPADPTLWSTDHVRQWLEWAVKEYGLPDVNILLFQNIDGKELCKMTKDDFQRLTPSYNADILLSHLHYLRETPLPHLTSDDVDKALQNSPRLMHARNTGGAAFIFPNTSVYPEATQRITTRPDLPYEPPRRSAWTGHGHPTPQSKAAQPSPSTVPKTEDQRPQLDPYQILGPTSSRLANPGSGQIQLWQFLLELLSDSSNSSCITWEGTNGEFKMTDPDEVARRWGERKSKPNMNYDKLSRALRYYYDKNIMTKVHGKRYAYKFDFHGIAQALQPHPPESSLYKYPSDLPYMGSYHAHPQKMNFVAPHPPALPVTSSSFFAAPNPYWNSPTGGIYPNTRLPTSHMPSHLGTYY
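His-tagged ERG Ets domain (1 uM in the protein solution; 300mM KCl, 50mM Tris-HCl, 1mM EDTA, 1mM DTT, pH 7.5) received compound, then a probe mix of 5 nM fluorescein-DNA and 100nM Texas-615-DNA. Fluorescence polarization was read for both dyes.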
A549 viability – Nrf2 qHTS screen for inhibitors: counterscreen for cytotoxicity | A549 ARE-Fluc cells, CellTiter-Fluor viability, 18-24 h | Potency, µM (highest dose often 46 µM), for the others: at the highest dose activity change, negative = cytotoxicity, most hits filed as inhibitors | 390,000 tested, 0.16% active | AID 504648, 2011; also: potency is read from the fitted curve at half-maximal effect; % is scaled to controls: 0 for no effect and ±100 for the full control effect
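Cytotoxicity counterscreen: CellTiter-Fluor fluorescence was measured in A549 ARE_Fluc cells after 18-24 h of compound exposure in a concentration series. The subsequent BugLite luminescent read reports ARE-luciferase activity.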
Nrf2 block – Nrf2 qHTS screen for inhibitors. Potency, µM (top dose mostly 46 µM), for inactives: at the highest dose activity change, negative = inhibition, usual class: inhibitors. 360,000 tested, 2.1% active. A549 ARE-Fluc reporter, luciferase luminescence, 18-24 h; also: potency is read from the fitted curve at half-maximal effect; % is scaled to controls: 0 for no effect and ±100 for the full control effect; nearly all actives have a fitted effect of over 60% in size
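A549 ARE_Fluc cells, 5000/well, 5% FBS OPTI-MEM; compounds in dose-response, 18-24 h at 37 °C/5% CO2; CellTiter-Fluor viability read (Ex 405/Em 525), then BugLite luciferase luminescence = Nrf2 activity.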
An asterisk follows results filed as active; ? = inconclusive; nt = no result given; ! = not active in a repeat; [ ] = dose if it differs, or a comment. The list is not random: actives were taken first. Their share in the collection is about 2.7%. Unless noted, calls follow the shape of the dose curve; as a rule, active = well fitted curve in the direction sought with a large enough effect; inconclusive = small, poorly fitted or top-dose-only effect, or another doubt; inactive = no such curve, though single readings can be large; an effect the other way counts as inactive or inconclusive.

SMILES	ALOX12 inh	LDHA inh	Nrf2 ARE act	ERG Ets-DNA blk	A549 viability	Nrf2 block
Oc1ccc(C[C@H]2CNC(=S)N2CC2CCCN2C[C@H](Cc2ccccc2)N2C[C@H](Cc3ccc(O)cc3)N(CCc3ccccc3)C2=S)cc1 (stereo not given in full)	?	-15	-1%	2%	?	15µM*
COc1cc(C#N)ccc1OCc1cc(C#N)ccc1F	?	3	nt	nt	nt	nt
O=C(C[C@H]1C[C@H](C(=O)N2CCOCC2)[C@@]2(CCC3CCCC3)c3[nH]c4cc(-c5ccco5)ccc4c3CCN2C1=O)NCc1cccc(C(F)(F)F)c1	-58%	0	0%	7%	-30%	?
CCCNC(=O)Nc1c(NCCC)c2ccccc2oc1=O	0%	0	nt	nt	nt	nt
O=C(CCC(=O)Nc1ccc(Cl)cc1Cl)N/N=C/c1ccc([N+](=O)[O-])o1	?	16	21%	4%	-22%	18µM*
COc1cccc2cc(C(=O)Nc3ccccc3O)c(=O)oc12	-3%	6	nt	nt	nt	nt
CC1c2cc3c(cc2CCN1CC(=O)Nc1ccccc1)OCCCO3 (stereo not given)	33%	-5	-1%	-1%	-11%	18µM*
Clc1cc(Cl)c(N/N=C/C(Br)=C/c2ccccc2)c(Cl)c1	6.3µM*	10	nt	nt	nt	nt
Cc1ccc(NC(=O)Cn2c(=O)cnc3ccccc32)cc1S(=O)(=O)N1CCCCC1	195%	0	0%	-18%	-18%	13µM*
CCOC(=O)CSC1=NC(=O)/C(=C\c2ccc(Cl)cc2)S1	45µM*	-11	18%	-5%	-5%	?
O=C(/C=C/Nc1ccc(Br)cc1F)c1ccco1	-15%	-4	?	2%	-5%	?
Cc1nc(SCc2coc(-c3cccc(F)c3)n2)n[nH]1	-22%	-20	nt	nt	nt	nt
CCOc1ccc(NC(=S)Nc2ccc(OCC)cc2)cc1	?	4	0%	11%	4%	10%
Cc1noc2nc(C(C)C)cc(C(=O)NC3CCCc4c3[nH]c3c(Cl)cccc43)c12 (stereo not given)	-2%	nt	nt	nt	nt	nt
Cc1ccccc1OCCC(=O)Nc1cccc2cccnc12	2%	5	nt	nt	nt	nt
Cc1cc2oc(=O)cc(CN3CCCC3)c2cc1Cl	6.3µM*	-1	11%	nt	nt	nt
CN(C)CCCN=c1c2ccccc2n(C)c2[nH]c(=O)n(C)c(=O)c12	22µM*	nt	nt	nt	nt	nt
Cc1ccc(CNc2ccc(-c3nc(-c4cccnc4)no3)cc2[N+](=O)[O-])cc1	-11%	-5	0%	1%	-23%	29µM*
CC(C)(C)c1ccc(-c2cc(C[C@H]3CNCC[C@H]3CC(=O)NCc3ccc(F)cc3)no2)cc1	22µM*	nt	nt	nt	nt	nt
CC(C)CNc1nnnc2c1sc1nc(N3CCOCC3)c3c(c12)CC(C)(C)SC3	29%	5	0%	7%	-17%	13µM*
Cc1noc(C)c1CCC(=O)Nc1nc(-c2ccc3c(c2)OCCO3)cs1	-25%	-21	nt	nt	nt	nt
COc1ccc(CCCC(=O)NC2CCCCC2C)c(C)c1 (stereo not given)	8.9µM*	-15	-1%	-8%	1%	6%
Cc1ccccc1NC(=O)c1cc(C2CC2)nc2ccccc12	?	7	nt	nt	nt	nt
CN1/C(=C\C(=S)Nc2ccccc2)C(C)(C)c2ccccc21	-17%	-6	0%	89%	?	?
NS(=O)(=O)c1cc(C(=O)NC2CCSc3ccccc32)ccc1Cl (stereo not given)	?	-66*	-1%	-6%	-1%	8%
SMILES	ALOX12 inh	LDHA inh	Nrf2 ARE act	ERG Ets-DNA blk	A549 viability	Nrf2 block
COc1cccc(-c2cncnc2NCCc2c[nH]c3ccc(OC)cc23)c1	5%	nt	nt	nt	nt	nt
CCOC(=O)c1ccc(N2C(=O)c3n[nH]c(-c4ccco4)c3C2c2cccc(O)c2)cc1 (stereo not given)	?	5	-3%	-1%	1%	-10%
Cc1cccc(N2CCC(N=CN(C)C)=N2)c1	45µM*	9	4%	-8%	-1%	-4%
Cc1nc2cc(NS(=O)(=O)c3cccc4cccnc34)ccc2s1	14%	-4	1%	-1%	1%	26µM*
CCn1c(CNC(=O)c2ccc(OC)cc2)nnc1SCC(=O)c1ccc(Br)cc1	13%	-8	nt	nt	nt	nt
CCc1cccc(CC)c1NC(=O)CSc1nc2ccc(N3C(=O)C4C(C3=O)[C@H]3C=C[C@@H]4C3)cc2s1 (stereo not given in full)	?	?	0%	-6%	-10%	13µM*
CC(C)(C)C(=O)/C(C#N)=C/c1ccc(OCc2ccc(Cl)cc2Cl)cc1	?	1	nt	nt	nt	nt
Cc1sc2nc(CSc3ccccc3)nc(N3CCC(C(N)=O)CC3)c2c1C	?	1	-1%	5%	1%	?
Cc1nc2ccccc2n1CC(=O)NC(C)C1CC2CCC1C2 (stereo not given)	-3%	0	0%	-3%	-17%	5.2µM*
CCOC(=O)Cc1c(Sc2ccccc2)c2ccccc2n1C	10%	-1	0%	-4%	-11%	23µM*
Cc1cccc(C)c1NC(=O)Cn1c(=O)c2c(ncn2CC(C)C)n(Cc2ccccc2)c1=O	10%	0	nt	nt	nt	nt
O=C(Nc1ccc(Br)cn1)c1coc(=O)c(Br)c1	-29%	-4	18µM*	13%	-1%	?
O=C(CN1CCN(c2ccc(O)cc2)CC1)Nc1ccnn1Cc1ccccc1Cl	?	15	nt	nt	nt	nt
O=C(/C=C1\NC2(CCCC2)Cc2ccccc21)C(=O)N/N=C/c1ccccc1O	-6%	-1	0%	3%	?	15µM*
CCc1nnc(NS(=O)(=O)c2ccc(NC(=S)NC(=O)c3ccc(OC)cc3)cc2)s1	8.9µM*	3	1%	9%	-14%	-30%
C=CCSC1=N/C(=C\c2ccc(SC)cc2)C(=O)S1	?	15	nt	nt	nt	nt
Cn1cc(S(=O)(=O)N2CCC(C(=O)Nc3cccc(F)c3)CC2)cc1C(N)=O	0%	-30*	nt	nt	nt	nt
O=C(Cn1nc(C(=O)O)c2ccccc2c1=O)NCc1cccc(Cl)c1	?	-3	nt	nt	nt	nt
CC(NC(=O)C1CCN(c2cc(C(F)(F)F)ncn2)CC1)c1ccccc1 (stereo not given)	45µM*	nt	nt	nt	nt	nt
O=C(Nc1ccn(Cc2ccc(F)cc2Cl)n1)c1nc2ncccn2n1	?	3	nt	nt	nt	nt
Cc1ccc(OCC(=O)Nc2ccc(S(=O)(=O)N(C)C3CCN(C)CC3)cc2)c(C)c1	35µM*	-11	2%	-1%	2%	19%
CCOC(=O)c1c(/N=C/c2cc(OC)cc([N+](=O)[O-])c2O)sc(C)c1C	?	6	2%	0%	1%	-12%
COc1cc2nc(N(CCCN(C)C)C(=O)c3ccc(C(=O)c4ccccc4)cc3)sc2cc1OC	?	-7	3%	-3%	-10%	4%
CCCOc1ccc(-c2[nH]c3c(c2-c2ccc(OC)cc2)c(=O)[nH]c(=O)n3C)cc1	?	0	nt	nt	nt	nt
COc1ccc(C=C2CCc3ccccc3C2=O)cc1	0%	4	7%	nt	nt	nt
Cc1cccc2c(C(=O)O)cc(-c3ccco3)nc12	8.9µM*	6	nt	nt	nt	nt

Assay outcomes (PubChem)
